# L3MBTL1 inh: L3MBTL1 (human) inhibition | Q9Y468 | AlphaScreen L3MBTL1–H3K9me1 peptide binding | Potency, µM (titrated, usually from 57.1 µM), for the others: at the highest dose activity, negative = inhibition, hits mostly inhibitors | 0.66% of 230,000 active; also: % is scaled to controls: 0 for no effect and ±100 for the full control effect; nearly all actives have a fitted effect of over 60% in size
#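 AlphaScreen assay: L3MBTL1 (50 nM final) was preincubated 30 min at room temperature with biotinylated H3(1-15)K9me1 peptide (75 nM final), then 30 min with library compounds; streptavidin donor and nickel chelate acceptor beads (10 ug/mL final) added, 30 min dark.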
# JMJD2E inh: inhibitors of human JMJD2E histone demethylase. B2RXH2. JMJD2E catalytic domain, FDH-coupled NADH fluorescence (FDH is formaldehyde dehydrogenase). Potency, µM (highest dose often 57.1 µM), without a hit: at the highest dose activity change, negative = inhibition, hits mostly inhibitors. 1.6% of 230,000 active. AID 2147; active = well fitted inhibition curve with a large enough effect, not every such curve was filed as active; inconclusive = small, poorly fitted or top-dose-only effect, or another doubt; inactive = no such curve, though single readings can be large or run the other way;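 also: 0% = wells with enzyme and -100% = buffer wells without enzyme; nearly all actives have a fitted effect of over 50% in size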
# Target sequence (B2RXH2 1-337 limits assumed): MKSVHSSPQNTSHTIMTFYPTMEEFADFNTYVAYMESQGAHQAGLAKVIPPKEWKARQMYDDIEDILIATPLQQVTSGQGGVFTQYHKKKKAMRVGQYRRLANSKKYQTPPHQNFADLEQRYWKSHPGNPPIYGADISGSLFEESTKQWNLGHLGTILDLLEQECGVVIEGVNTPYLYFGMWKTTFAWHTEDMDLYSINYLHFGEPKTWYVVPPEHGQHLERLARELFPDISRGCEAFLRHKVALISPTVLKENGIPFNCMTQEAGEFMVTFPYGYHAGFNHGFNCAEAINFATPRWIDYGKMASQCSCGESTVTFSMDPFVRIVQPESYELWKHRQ
# HTT cytoprotect: protects HTT-Q103 PC12 cells, measured by ATP | PC12 HTT-Q103 induced, cytoprotection, ATP luminescence, 40 h | Potency, µM (top dose mostly 56.4 µM), for the others: cytoprotection (ATP increase), usual class: activators | 0.14% of 230,000 active | AID 1471; also: % of control where 0% means no effect; nearly all actives have a fitted effect of over 45% in size
#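 PC12 cells stably carrying ecdysone-inducible Htt exon 1 (Q103)–GFP were induced with 100 nM tebufenozide (final) alongside library compounds in a dose series. Cytoprotection was scored as retained ATP by ATPlite luminescence.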
# HTT aggregate: reduces HttQ103-GFP aggregates in PC12 cells | PC12 HttQ103-GFP aggregates, Acumen cytometry, 40 h | Potency, µM (top dose mostly 46.1 µM), inactives show top-dose activity change, negative = inhibition, actives largely listed as inhibitors | AID 1688 | 1.1% of 220,000 active; also: % is scaled to controls: 0 for no effect and ±100 for the full control effect; nearly all actives have a fitted effect of over 60% in size
#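 Multiplexed with ATP-based cell death, this channel scores GFP aggregates in PC12 cells expressing inducible HTTex1-Q103-GFP. Induction used 100 nM tebufenozide; compounds were tested in concentration series.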
# * = called active by the depositor; ? = inconclusive; nt = not tested or not shown; [ ] = remark or other dose. This is a sample that favours compounds with a hit; in the whole collection about 1.8% have one here. Unless noted, calls follow the shape of the dose curve; as a rule, active = well fitted curve in the direction sought with a large enough effect; inconclusive = small, poorly fitted or top-dose-only effect, or another doubt; inactive = no such curve, though single readings can be large; an effect the other way counts as inactive or inconclusive. Potency is read from the fitted curve at half-maximal effect.
SMILES,L3MBTL1 inh,JMJD2E inh,HTT cytoprotect,HTT aggregate
CC(=O)c1ccc(OC2C=CC(C#Cc3ccc(Br)cc3)OC2CO)cc1 (stereo not drawn),nt,nt,-8%[10 µM],nt
CCN(CC)c1ncnc2scc(C3COc4ccccc4O3)c12 (stereo not drawn),15%,4%,21%[10 µM],?
O=C(c1ccc(S(=O)(=O)N2CCCC2)cc1)N1CCCCC1,7%,nt,nt,nt
CC1(OC(=O)c2ccco2)C(=O)C2=COC(C3CC3)=CC2=C(Br)C1=O (stereo not drawn),nt,-2%,4%,nt
CC(=O)[C@H]1CC[C@@H]2[C@]1(C)CC=C1[C@]23C=C[C@]2(C[C@H](O)CC[C@@]12C)[C@H](C(=O)O)[C@@H]3C(=O)O,nt,nt,9%[10 µM],nt
COc1cc2ncnc(NCc3ccc(C)cc3)c2cc1OC,-13%,?,-19%[10 µM],35µM*
O=C1S/C(=C\C=C\c2ccco2)C(=O)N1c1ccc(O)cc1,16µM*,1%,7%[10 µM],20%
COc1cccc(Nc2ncc3ncc(=O)n(CCc4ccccc4)c3n2)c1,nt,nt,-2%,nt
COc1cccc(/C=N/NC(=O)C(=O)NCc2ccco2)c1OC,0%,-2%,12%[10 µM],10%
O=c1c(-c2cccs2)nc2cncnc2n1-c1ccccc1,nt,nt,-23%,nt
COc1ccc(C(=O)/C(=C\c2ccco2)N2C=CC=CC2=C(C#N)C#N)cc1,-4%,?,?,6.3µM*
Cc1cc(C=O)c(C)n1-c1cc(C(=O)O)cc(C(=O)O)c1,5µM*,?,-19%,?
COc1cccc(/C=N/NC(=O)c2cc(-c3cccn3C)n[nH]2)c1O,-24%,16µM*,-48%[10 µM],1.8µM*
COc1ccc2ncn(-c3ccccc3)c2c1,-3%,5%,23%[10 µM],10µM*
Cc1ccc(S(=O)(=O)NCc2ccc(C(=O)N3CCN(c4ccccn4)CC3)cc2)cc1,-3%,-29%,-5%,8%
O=C(CCN1CCOCC1)N/N=C/c1cc([N+](=O)[O-])ccc1OC(F)F,nt,0%,-37%,-9%
CCCC(=O)C1=C(O)C(C(=O)OC)C(C)(C)CC1=Nc1cccc2ccccc12 (stereo not drawn),0%,3%,3%[1.9 µM],11µM*
Cc1cc2c(N=O)c(NO)ccc2[nH]1,nt,11µM*,-65%[10 µM],?
Cc1ccc(-c2cc(C(=O)NC3=NCCS3)c3cc(Br)ccc3n2)o1,32µM*,8.9µM*,-17%[10 µM],?
CCOc1ccc(C(=O)N/N=C(/C)C2C(=O)c3ccccc3C2=O)cc1,-3%,-24%,10%[10 µM],10µM*
COC(=O)CN(C)C(=O)CC1C(=O)NCCN1CC(C)(C)C (stereo not drawn),-1%,?,1.1µM*,?
COc1ccccc1-n1c(=O)oc2ccc(Cl)cc2c1=O,4%,10%,-88%[0.074 µM],7.1µM*
O=C(OCC(=O)N1CCc2ccccc21)c1cncc(Br)c1,20%,3%,2.2µM*,?
O=C(O)CSc1nc(-c2cccs2)cc(C(F)(F)F)n1,4%,3%,nt,nt
O=[N+]([O-])c1ccccc1-c1ccc(C(=S)N2CCCC2)o1,?,25µM*,-20%[10 µM],-22%
SMILES,L3MBTL1 inh,JMJD2E inh,HTT cytoprotect,HTT aggregate
Cc1cc(C)c2c(c1)C1C=CCC1C(c1ccc(S(=O)(=O)N3CCOCC3)cc1)N2 (stereo not drawn),-4%,4%,-40%,?
COc1ccc(N=Nc2nc(-c3ccccc3)c(-c3ccccc3)[nH]2)cc1,16µM*,-8%,15%[10 µM],?
CCCNC(=O)OC[C@@H]1O[C@H](CCO/N=C\[C@@H](OC)[C@H](C)/C=C\CC(=O)OC)C=C[C@@H]1Oc1ccc(OC)cc1,nt,nt,-11%[10 µM],nt
Cc1[nH]n(-c2ccccc2)c(=O)c1/C=N/Nc1nncc(-c2ccccc2)n1,25µM*,?,-74%[10 µM],?
COc1ccc(N2CC(C(=O)N/N=C/c3cc([N+](=O)[O-])ccc3O)CC2=O)cc1 (stereo not drawn),nt,25µM*,-17%,?
CC(C)(Cc1cccc(CC(C)(C)C(=O)O)c1)C(=O)O,3%,nt,nt,nt
CCCC(=O)NC(c1ccc2c(c1)OCO2)c1cc(Cl)c2cccnc2c1O (stereo not drawn),9%,-10%,-69%[10 µM],2.8µM*
O=C(NNC(=S)NC1CCCCC1)c1ccccc1O,-11%,?,-82%,10µM*
C1CCCC1,nt,nt,0%,nt
CO[C@@H]1COC(=O)[C@@H](C)COC(=O)[C@@H](C)NC(=O)C/C=C\[C@@H]1C,nt,nt,1%[10 µM],nt
COc1ccc([N+](=O)[O-])cc1N,nt,nt,-20%,nt
S=c1nc(-c2ccccc2Br)[nH][nH]1,-16%,14µM*,0%[10 µM],21%
FC(F)(F)c1cc(CN2CCC3(CCNCC3)CC2)cc(C(F)(F)F)c1,nt,nt,-17%,nt
COc1c(N2CCN(C(=S)Nc3ccc(F)cc3)C(C)C2)c(F)cc2c(=O)c(C(=O)O)cn(C3CC3)c12 (stereo not drawn),5%,?,-15%,-6%
Cn1cccc1C(=O)Nc1nc(-c2ccccn2)cs1,32µM*,?,-5%,13µM*
O=C(c1ccco1)N1CCn2cccc2C1c1ccccc1 (stereo not drawn),?,?,0.89µM*,-5%
C/C=C/C1=Cc2ccccc2C(CC(=O)OC)N1C(=O)OC (stereo not drawn),nt,-11%[11.4 µM],-21%[10 µM],nt
O=c1[nH]c2ccccc2n1CCCSc1cnc2ccccc2n1,-13%[11.4 µM],-3%,-11%,11µM*
Cc1ccc(CN2C(=O)N/C(=C\c3ccc(-c4ccc(C(=O)O)cc4C)o3)C2=O)cc1,?,?,-2%[10 µM],3%[9.22 µM]
NC(=O)c1cc[n+](CC2=C(C(=O)O)N3C(=O)[C@@H](NC(=O)[C@H](c4ccccc4)S(=O)(=O)[O-])[C@@H]3SC2)cc1,nt,-28%[25.5 µM],?,14%[20.6 µM]
COc1cc(C(=O)O[C@@H]2CC(C)=CC[C@@]3(C)CC[C@](O)(C(C)C)[C@H]23)ccc1O,nt,nt,19%,nt
COc1ccc(Nc2nc3ccccc3nc2NS(=O)(=O)c2cccs2)cc1,-2%,?,-39%,22µM*
COCCN(CCOC)c1nc(C)nc2c1nc(-c1ccccc1)n2CCCN1CCCCC1C (stereo not drawn),nt,?,9%,nt
CCCCCCOC(=O)C[N+](C)(C)CCOC1CC2CCC1(C)C2(C)C (stereo not drawn),17%,?,-67%[10 µM],6.3µM*
CN1CCN(c2nc3ccccc3nc2C(C#N)C(=O)OC2CCCCC2)CC1 (stereo not drawn),-12%,-12%,-101%,13µM*
SMILES,L3MBTL1 inh,JMJD2E inh,HTT cytoprotect,HTT aggregate
Cc1nc(C)c(/C(O)=C\c2nc3ccc([N+](=O)[O-])cc3oc2=O)o1,nt,20µM*,11%[10 µM],-18%[9.22 µM]
Cc1c(NC(=O)c2cccc(NS(C)(=O)=O)c2)c(=O)n(-c2ccccc2)n1C,-5%,4%,8%[10 µM],1µM*
COc1ccc(C(=O)CSc2nnc(Cn3cnc4ccccc43)o2)cc1,-1%,-16%,-12%[10 µM],10µM*
C#C[C@]1(O)CC[C@@H]2[C@H]3CCc4cc(OC)ccc4[C@@H]3CC[C@@]21C,nt,1%[25.5 µM],?,nt
O=C1/C(=C/Nc2ccc3c(c2)OCO3)CCc2ccccc21,nt,14µM*,-52%,?
O=C(/C=C\NCC(=O)c1ccccc1)c1ccc(F)cc1,-3%,-8%,-12%,3%
C=CCn1c(=O)n(CCOC)c(=O)c2sc3ccccc3c21,12%,?,17%[10 µM],22µM*
COCCn1c(=O)c(-c2ccccc2)nc2cnc(N3CCN(C)CC3)nc21,nt,nt,-2%,nt
